This is an account of results in PubChem BioAssay (EPA / NIEHS).

By AC50 is commonly meant the concentration at which the activity in the assay is half-maximal.

Results filed as inconclusive are left out. Calls of active or inactive are those of the source. The calls were made as follows: active = hit-call score of the fitted dose curve at least 0.9, where 1 is the maximum; inconclusive = response in the unintended direction; inactive = score below 0.9.

Chain of rat Adrenergic Receptor, Alpha 2 (Adra2), Non-selective Binding, Adra2a (gene 25083) (P22909 whole entry, looked up): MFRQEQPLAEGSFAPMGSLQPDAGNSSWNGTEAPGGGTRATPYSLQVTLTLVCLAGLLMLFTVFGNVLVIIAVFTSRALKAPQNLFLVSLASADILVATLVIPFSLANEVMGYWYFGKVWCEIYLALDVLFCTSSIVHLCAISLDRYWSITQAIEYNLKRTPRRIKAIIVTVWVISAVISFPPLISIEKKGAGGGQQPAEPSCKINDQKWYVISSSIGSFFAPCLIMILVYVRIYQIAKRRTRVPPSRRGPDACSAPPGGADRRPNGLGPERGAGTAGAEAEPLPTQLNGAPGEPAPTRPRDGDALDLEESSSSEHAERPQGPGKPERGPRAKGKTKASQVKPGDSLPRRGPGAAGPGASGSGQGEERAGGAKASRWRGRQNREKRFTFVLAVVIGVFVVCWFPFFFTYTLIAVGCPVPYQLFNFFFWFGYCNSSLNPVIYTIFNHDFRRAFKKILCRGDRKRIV

In one test the target is rat Adrenergic Receptor, Beta (Adrb), Non-selective Binding, Adrb1 (gene 24925) (UniProt P18090). Nature of the test: NVS_GPCR_rAdrb_NonSelective: NovaScreen (NVS) G Protein-Coupled Receptor Assay for rat Adrenergic Receptor, Beta (Adrb), Non-selective Binding (AID 2283298). The protocol: NVS_GPCR_rAdrb_NonSelective is a biochemical, single-readout assay that uses extracted gene-proteins from Rat cortical membranes in a tissue-based cell-free assay. Measurements were taken 1 hour after chemical dosing in a 48-well plate.NVS_GPCR_rAdrb_NonSelective is one of one assay component(s) measured or calculated from the NVS_GPCR_rAdrb_NonSelective assay. It is designed to make measurements of radioligand binding, a form of binding reporter, as detected with scintillation counting signals by Filter-based radiodetection technology.Data from the assay component NVS_GPCR_rAdrb_NonSelective was analyzed into 1 assay endpoint. This assay endpoint, NVS_GPCR_rAdrb_NonSelective, was analyzed in the positive analysis fitting direction relative to DMSO as the negative control and baseline of activity. Using a type of binding reporter, loss-of-signal activity can be used to understand changes in the binding as they relate to the gene Adrb1. Furthermore, this assay endpoint can be referred to as a primary readout, because the performed assay has only produced 1 assay endpoint. To generalize the intended target to other relatable targets, this assay endpoint is annotated to the gpcr intended target family, where the subfamily is rhodopsin-like receptor.
Chain of rat Adrenergic Receptor, Beta (Adrb), Non-selective Binding, Adrb1 (gene 24925) (P18090 whole entry, looked up): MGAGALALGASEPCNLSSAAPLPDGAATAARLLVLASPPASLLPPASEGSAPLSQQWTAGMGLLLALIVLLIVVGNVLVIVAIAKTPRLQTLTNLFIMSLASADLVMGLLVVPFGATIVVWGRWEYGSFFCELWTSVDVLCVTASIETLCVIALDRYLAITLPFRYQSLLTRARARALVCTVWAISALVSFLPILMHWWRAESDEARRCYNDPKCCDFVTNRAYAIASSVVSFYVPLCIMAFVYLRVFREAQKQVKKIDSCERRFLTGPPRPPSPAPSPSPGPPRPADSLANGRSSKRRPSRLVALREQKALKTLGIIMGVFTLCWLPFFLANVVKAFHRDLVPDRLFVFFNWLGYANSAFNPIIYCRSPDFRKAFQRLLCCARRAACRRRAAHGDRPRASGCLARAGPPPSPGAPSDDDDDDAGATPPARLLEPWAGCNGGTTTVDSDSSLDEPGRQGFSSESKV
Binding assays used specific radioligands (tritiated, iodinated) with non-radioactive competitive displacement ligands in agonist or antagonist protocols (as indicated) and various reference compounds and inhibitors to titrate specific binding to receptors and transporters. Most enzyme assays (CYPs, kinases, phosphatases, proteases, HDACs) used recombinant protein and specific substrates (fluorescence mostly, some colorimetric and radioactive) and inhibitors, followed by a biochemical separation of substrate and product. All assays for the biochemical HTS were initially run in duplicate at a single concentration (10 uM for CYP450 assays and 25 uM for all others). Assay-chemical combinations meeting a pre-defined threshold (e.g., 30% inhibition and other criteria defined below) were then run in singleton concentration-response format with maximum concentration of 20 uM for CYPs and 50 uM for all others. Each assay was run with positive and negative controls, and concurrent controls on every plate. The follow-up (secondary) screen tested active chemical-pairs in concentration series, as well as a few additional assays not tested in the primary screen, some selected negative inactives, and several cases re-run in the concentration series for confirmatory purposes.
For `CCCCCCCC1CCC(=O)O1` (stereo unspecified), the outcome was inactive.

Take `OCCOCCOCCO`: the compound was classed as inactive.

Turning to `CCn1nc(C)c2c1C(=O)NCC(c1ccc(O)cc1)=N2`, the compound was called inactive.

For the compound `NC(=O)NN=Cc1ccc([N+](=O)[O-])o1`, the compound was called inactive.

Another test addresses rat Adrenergic Receptor, Alpha 2 (Adra2), Non-selective Binding, Adra2a (gene 25083) (UniProt P22909). Nature of the test: NVS_GPCR_rAdra2_NonSelective: NovaScreen (NVS) G Protein-Coupled Receptor Assay for rat Adrenergic Receptor, Alpha 2 (Adra2), Non-selective Binding (AID 2283299). The gist of the method:
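Filter-based scintillation counting of radioligand binding to rat cortical membrane receptors, measured 1.25 hours post-dosing; loss of signal versus DMSO indicates displacement. Initial single-concentration duplicate at 25 uM, then concentration series.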
Take `COc1cc(C(C)C)c2c(c1)S(=O)(=O)N(COc1cc(=O)n3cccc(OCCN4CCCCC4)c3n1)C2=O`: the AC50 was 4.16 µM (active).

`CCCCCCCCN(C)C`: the compound was called inactive.

Regarding `CCn1nc(C)c2c1C(=O)NCC(c1ccc(O)cc1)=N2`, the result was inactive.

Regarding `Cc1nccn1-c1ccc(Sc2cccc(C3(C(N)=O)CCOCC3)c2)cc1`, the half-maximal activity concentration (AC50) is 11.1 µM (active).

In the case of `O=C(O)c1ccc2c(c1)nc(C(=O)NC1CCN(C3CC3)CC1)n2Cc1cc(-c2ccc(Cl)s2)on1`, the AC50 is 3.26 µM (active).

For `c1ccc(C(O[C@@H]2CCCN(CCc3ccc4c(c3)OCO4)C2)c2ccccc2)cc1`, the AC50 is 19.5 µM (active).

Regarding `S=P(N1CC1)(N1CC1)N1CC1`, the compound was classed as inactive.

For the next test, the target named is rat Gamma-Aminobutyric Acid Type B Receptor (GABBR), Gabbr1 (gene 81657) (UniProt Q9Z0U4). Nature of the test: NVS_GPCR_rGABBR: NovaScreen (NVS) G Protein-Coupled Receptor Assay for rat Gamma-Aminobutyric Acid Type B Receptor (GABBR) (AID 2283301). The gist of the method: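 Rat cortical membrane preparation, competitive radioligand binding for 1 h with filtration and scintillation readout. Actives from duplicate single-point 25 uM screening proceeded to concentration series with 50 uM top concentration.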
Chain of rat Gamma-Aminobutyric Acid Type B Receptor (GABBR), Gabbr1 (gene 81657) (Q9Z0U4 whole entry, looked up): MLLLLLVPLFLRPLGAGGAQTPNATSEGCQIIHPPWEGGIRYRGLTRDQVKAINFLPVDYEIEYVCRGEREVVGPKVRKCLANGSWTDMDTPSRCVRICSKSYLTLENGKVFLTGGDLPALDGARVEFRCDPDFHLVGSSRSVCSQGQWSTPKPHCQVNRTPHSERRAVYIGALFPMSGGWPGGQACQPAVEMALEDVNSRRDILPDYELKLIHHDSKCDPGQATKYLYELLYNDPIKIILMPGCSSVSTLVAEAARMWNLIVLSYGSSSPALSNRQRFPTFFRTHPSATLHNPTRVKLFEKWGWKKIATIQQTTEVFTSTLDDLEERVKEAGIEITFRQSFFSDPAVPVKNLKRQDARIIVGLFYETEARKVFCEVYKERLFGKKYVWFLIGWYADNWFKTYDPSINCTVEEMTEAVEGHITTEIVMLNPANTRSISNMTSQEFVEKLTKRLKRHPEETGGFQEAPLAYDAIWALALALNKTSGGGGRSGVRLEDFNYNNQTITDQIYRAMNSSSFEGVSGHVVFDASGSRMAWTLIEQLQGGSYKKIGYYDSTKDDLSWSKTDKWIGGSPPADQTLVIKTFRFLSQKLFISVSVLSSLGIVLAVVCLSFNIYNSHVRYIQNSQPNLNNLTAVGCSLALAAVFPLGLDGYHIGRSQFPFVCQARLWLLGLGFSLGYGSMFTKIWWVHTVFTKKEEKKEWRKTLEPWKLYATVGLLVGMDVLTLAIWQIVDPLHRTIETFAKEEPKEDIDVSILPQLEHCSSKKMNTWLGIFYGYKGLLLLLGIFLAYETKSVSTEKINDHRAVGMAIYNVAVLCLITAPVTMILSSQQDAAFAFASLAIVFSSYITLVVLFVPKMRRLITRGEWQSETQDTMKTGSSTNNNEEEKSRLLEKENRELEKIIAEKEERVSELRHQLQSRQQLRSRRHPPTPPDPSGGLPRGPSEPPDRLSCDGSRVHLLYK
Consider `CCCCCCCCCC`, for which the outcome was inactive.

`NC(=O)N1c2ccccc2C=Cc2ccccc21`: the call was inactive.

`CCCC(CCC)C(=O)O`: the compound was classed as inactive.

On to `O=c1[nH]cnc2c1ncn2[C@H]1CC[C@@H](CO)O1`, for which the result was inactive.

Regarding `c1ccc(C(O[C@@H]2CCCN(CCc3ccc4c(c3)OCO4)C2)c2ccccc2)cc1`, the result was inactive.
